PubChem BioAssay AID1159580 (chemical genetic matrix, 2015)
Screen size: about 5,500 compounds; about 2,000 (36%) were called active. About 18% were inconclusive and are not listed. Cut-off read from the data, not from the text of the source: active = normalized growth mostly below about 0.91 (no sharp cut-off); inconclusive = no clear call, values can overlap the other calls; inactive = mostly above about 0.92. This is one part of the list.

Experiment: chemical genetic growth profiling, strain panel (AID 1159580);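 note: tested at 20 µM; growth read once vehicle control cultures reached saturation at 30 °C; 1 = growth at the plate median or of vehicle wells; lower values mean less growth of the strain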
Conditions: S. cerevisiae deletion strains, growth OD

Measured: normalized growth

O=C(O/N=C1/CCCc2[nH]c3ccccc3c21)C1CCCCC1
inactive: locus YAR019C, strain CDC15, active compounds read low 0.972 | locus YBL105C, strain PKC1, active compounds read low 0.959 | locus YBR135W, strain CKS1, active compounds read low 0.964 | locus YBR136W, strain MEC1, active compounds read low 0.947 | locus YBR160W, strain CDC28, active compounds read low 0.962 | locus YDL017W, strain CDC7, active compounds read low 0.955 | locus YDL028C, strain MPS1, active compounds read low 0.962 | locus YDL101C, strain DUN1, active compounds read low 0.973 | locus YDL108W, strain KIN28, active compounds read low 0.931 | locus YDL132W, strain cdc53, active compounds read low 0.97 | locus YDL214C, strain PRR2, active compounds read low 0.881 | locus YDR052C, strain DBF4, active compounds read low 0.971 | locus YDR054C, strain cdc34, active compounds read low 0.951 | locus YDR226W, strain ADK1, active compounds read low 0.962 | locus YDR477W, strain SNF1, active compounds read low 0.905 | locus YER123W, strain YCK3, active compounds read low 0.821 | locus YER133W, strain GLC7, active compounds read low 0.888 | locus YFL009W, strain cdc4, active compounds read low 0.973 | locus YFL029C, strain CAK1, active compounds read low 0.966 | locus YFR003C, strain YPI1, active compounds read low 0.961 | locus YFR019W, strain FAB1, active compounds read low 0.918 | locus YFR028C, strain CDC14, active compounds read low 0.975 | locus YGR040W, strain KSS1, active compounds read low 0.856 | locus YGR052W, strain FMP48, active compounds read low 0.914 | locus YGR092W, strain DBF2, active compounds read low 0.845 | locus YHR030C, strain SLT2, active compounds read low 0.971 | locus YHR079C, strain IRE1, active compounds read low 0.963 | locus YHR082C, strain KSP1, active compounds read low 0.899 | locus YHR205W, strain SCH9, active compounds read low 0.873 | locus YIL147C, strain SLN1, active compounds read low 0.962 | locus YJL095W, strain BCK1, active compounds read low 0.942 | locus YJL128C, strain PBS2, active compounds read low 0.935 | locus YJL157C, strain FAR1, active compounds read low 0.884 | locus YJR016C, strain ILV3, active compounds read low 0.951 | locus YJR066W, strain TOR1 (second series), active compounds read low 0.902 | locus YJR066W, strain TOR1, active compounds read low 0.895 | locus YKL048C, strain ELM1, active compounds read low 0.925 | locus YKL067W, strain YNK1, active compounds read low 0.909 | locus YKL101W, strain HSL1, active compounds read low 0.878 | locus YKL193C, strain SDS22, active compounds read low 0.97 | locus YKL203C, strain TOR2, active compounds read low 0.931 | locus YLR113W, strain HOG1, active compounds read low 0.966 | locus YLR133W, strain CKI1, active compounds read low 0.9 | locus YLR403W, strain SFP1, active compounds read low 0.903 | locus YML070W, strain DAK1, active compounds read low 0.846 | locus YMR001C, strain CDC5, active compounds read low 0.966 | locus YMR205C, strain PFK2 (second series), active compounds read low 0.895 | locus YMR277W, strain FCP1, active compounds read low 0.956 | locus YNL006W, strain LST8, active compounds read low 0.992 | locus YNL020C, strain ARK1, active compounds read low 0.872 | locus YNL161W, strain CBK1, active compounds read low 0.963 | locus YNL183C, strain NPR1, active compounds read low 0.896 | locus YNL207W, strain RIO2, active compounds read low 0.959 | locus YNL222W, strain SSU72, active compounds read low 0.967 | locus YNL307C, strain MCK1 (second series), active compounds read low 0.911 | locus YOL078W, strain AVO1, active compounds read low 0.963 | locus YOL136C, strain PFK27, active compounds read low 0.857 | locus YOR061W, strain CKA2, active compounds read low 0.845 | locus YOR119C, strain RIO1, active compounds read low 0.948 | locus YOR231W, strain MKK1, active compounds read low 0.951 | locus YOR329C, strain SCD5, active compounds read low 0.972 | locus YPL031C, strain PHO85, active compounds read low 0.894 | locus YPL153C, strain RAD53, active compounds read low 0.887 | locus YPL204W, strain HRR25, active compounds read low 0.908 | locus YPL209C, strain IPL1, active compounds read low 0.965 | locus YPL256C, strain CLN2, active compounds read low 0.933 | locus YPR025C, strain CCL1, active compounds read low 0.961 | locus YPR106W, strain ISR1, active compounds read low 0.962 | locus YPR111W, strain DBF20, active compounds read low 0.969 | strain NNK1, active compounds read low 0.967 | strain TSCII, active compounds read low 0.967
